The test system of one experiment is T1, DLK.
T1 construct: gene MAP3K12

The subject of the next experiment is T2, DMPK2.
T2 construct: gene CDC42BPG

The next experiment deals with T3, DRAK1.
T3 construct: gene STK17A
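Note: kd values determined as follow-up on hits from a single-replicate KINOMEscan panel screen.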

In the experiment with CSNK2A1, `Cc1cccc(-c2nc(Nc3ccc4[nH]ncc4c3)c3ccccc3n2)n1` [GW857175] had a Kd of 100 nM.

Take `Cc1ccccc1-n1cnc2c(N)ncnc21` [SKF-97510]: the dissociation constant (Kd) with DAPK1 was above 10000 nM.

In the experiment with DAPK3, `Cc1cc(N2Cc3ccccc3C2)nc(Nc2ccc(S(=O)(=O)N3CCOCC3)cc2)n1.Cl` [GSK1669917] registered a Kd above 10000 nM.

`CC(=O)Nc1nc2cnc(Nc3cc(NC(=O)c4cccc(CCC#N)c4)ccc3C)nc2s1` yielded a dissociation constant Kd with DDR2 above 10000 nM.

`Cc1ccc(NC(=O)Nc2cc(C(C)(C)C)nn2-c2ccccc2)cc1` [GSK1014915]: in the experiment with DDR2, binding was characterised by a dissociation constant (Kd) of 410 nM.

`Cc1cc(-c2ccc3c(c2)CC[C@@H](N[C@@H](C)c2ccccc2)C3)cnc1N.Cl` [GW412617] yielded a dissociation constant (Kd) with DLK of 280 nM.

Molecule `COc1ccc(CNC(=O)NC2CCN(c3ccnc(Nc4cc(OC)c(OC)c(OC)c4)n3)C2)cc1` (centres unmarked) [GSK1379748] had a Kd with DLK of 5100 nM.

`COc1ccc2nc(-c3cccc(C)n3)nc(Nc3ccncc3)c2c1` [GSK204919] yielded a dissociation constant Kd in the experiment with DMPK2 of 510 nM.

`Cc1cccc(-c2nc(C)cc(Nc3ccncc3)n2)n1` [GSK257997] yielded a Kd in the experiment on DMPK2 of 560 nM.

For the molecule `Nc1nc(-c2nccs2)c(-c2ccnc3ccccc23)s1` [GW693542], the Kd in the experiment on DMPK was above 10000 nM.

Molecule `C[C@@H]1CCCCN1c1cc(-c2ccc3c(N)n[nH]c3c2)nc(N)n1` [GSK2258759] registered a Kd with DRAK1 of 88 nM.

The record behind these values is article PMC5540273 (PLoS ONE, 2017).
